According to ChEMBL document CHEMBL5724796, “Tm Shift (DSF) assay results for EUbOPEN Chemogenomics Library” (2024):
Non-standard residues stand in square brackets, D forms with d. Residues, ends and D or L forms follow the SMILES beside them. *: point of attachment. Nle = CCCC[C@H](N)C(=O)O; Cbz = O=C(OCc1ccccc1)*; CH2F = FC*

Target: Cyclin-dependent kinase 2 (Homo sapiens) (UniProt P24941)
Details: Compound concentration 20.0 uM

| Compound | ΔTm |
| --- | --- |
| Cc1noc(C)c1-c1cc(Cl)c(Nc2ccccc2C(=O)O)c(Cl)c1 | -0.13 °C |
| Cc1ncccc1-c1cnc(NCc2c(F)ccc3c2CCO3)n2cnnc12 | 0.42 °C |
| Fc1ccc(CNc2ncnc3ccc(F)cc23)cc1 | 0.04 °C |
| CCCC[C@@H](C=O)NC(=O)[C@H](CC(C)C)NC(=O)[C@H](CC(C)C)NC(C)=O (Ac-Leu-Leu-[Nle]-aldehyde) | 0.09 °C |
| Nc1ncnc2nc(-c3ccc(N4CCOCC4)nc3)cc(-c3cccc(Br)c3)c12 | 0.07 °C |
| COC(=O)CC[C@H](NC(=O)[C@H](Cc1c[nH]c2ccccc12)NC(=O)OCc1ccccc1)C(=O)N[C@@H](Cc1cnc[nH]1)C(=O)N[C@@H](CC(=O)OC)C(=O)CF (Cbz-WE(OMe)HD(OMe)-CH2F) | 0.18 °C |
| Cc1ccc(F)c2cc(C(=O)N[C@@H]3CCC[C@H](N4CC[C@H](N(C)S(C)(=O)=O)C4)C3)[nH]c12 | 0.24 °C |
| NC(=O)c1cnc(N[C@@H]2CCCC[C@@H]2N)nc1Nc1cccc(-n2nccn2)c1 | 5.92 °C |
| CN(CCCCCCNc1ccnc2cc(Cl)ccc12)CCCCCCNc1ccnc2cc(Cl)ccc12 | 0.27 °C |
| CCCOc1ccc(NC(=O)CN2CCN(C)CC2)cc1-c1nc(CC)c(CC)c(=O)[nH]1 | 0.23 °C |
| COc1cc(C(C)C)c2c(c1)S(=O)(=O)N(COc1cc(=O)n3cccc(OCCN4CCCCC4)c3n1)C2=O | -0.17 °C |
| O=C(CCl)Nc1ccc(S(=O)(=O)c2ccc(NC(=O)CCl)cc2)cc1 | 0 °C |
| CCn1c(=O)c(C)cn(Cc2nnc(-c3ccc(F)c(O)c3F)s2)c1=O | -0.07 °C |
| Cc1ncsc1-c1ccc([C@H](C)NC(=O)[C@@H]2C[C@@H](O)CN2C(=O)[C@@H](NC(=O)COCCCOCCNC(=O)C[C@@H]2N=C(c3ccc(Cl)cc3)c3c(sc(C)c3C)-n3c(C)nnc32)C(C)(C)C)cc1 | -3.66 °C |
| COc1cc2c(cc1OC)[C@H]1C[C@@H](OC(=O)[C@@H](N)C(C)C)[C@H](CC(C)C)CN1CC2 | 0.58 °C |
| CC(=O)OCCN1C(=O)c2c(C)nc3ccc(S(=O)(=O)N4CCOCC4)cc3c2C1=O | -0.16 °C |
| COc1cc(-c2cn(C)c(=O)c3cnccc23)cc(OC)c1CN(C)C | 0.82 °C |
| COc1cc(Nc2ncc(F)c(Nc3ccc4c(n3)N(COP(=O)(O)O)C(=O)C(C)(C)O4)n2)cc(OC)c1OC | 5.51 °C |

| Compound | ΔTm |
| --- | --- |
| O=C(NO)C(c1ccc(-c2ncc(C(F)(F)F)cn2)cc1)c1ccccc1F (stereo unspecified) | 0.08 °C |
| Cc1ccsc1C(=CCCN1CCC[C@@H](C(=O)O)C1)c1sccc1C | 0.86 °C |
| NC(=O)c1cccc(NC(=O)CCC(=O)NCCc2cn(CCNS(=O)(=O)c3cccc(C(=O)O)c3)nn2)c1 | -0.69 °C |
| CC(C)c1ccc(C(=O)N=C(N)N)cc1S(C)(=O)=O | 0.03 °C |
| CCc1oc2ccccc2c1C(=O)c1cc(Br)c(O)c(Br)c1 | -2.31 °C |
| Cc1sc(C(=O)c2cncnc2N[C@@H]2C[C@H](COS(N)(=O)=O)[C@@H](O)C2)cc1[C@@H]1NCCc2ccc(Cl)cc21 | -0.03 °C |
| Nc1c[nH]c(=O)c2cc(-c3ccccc3)sc12 | -0.22 °C |
| O=C(O)CCNc1cc(N2CCc3ccccc3CC2)nc(-c2cccnc2)n1 | 0.04 °C |
| CC1(C)CC[C@]2(C(=O)O)CC[C@]3(C)C(=CC[C@@H]4[C@@]5(C)C=C(O)C(=O)C(C)(C)[C@@H]5CC[C@]43C)[C@@H]2C1 | -0.16 °C |
| Cn1ncc2c(-c3c(-c4ccc(F)cn4)nn4c3COC(C)(C)C4)ccnc21 | -0.29 °C |
| Cc1[nH]c2c(N3CCCCC3)c(-c3ccccc3)nn2c(=O)c1-c1ccc(O)cc1 | 0.64 °C |
| O=C1c2ccccc2C(=O)c2oc(-c3cccnc3)nc21 | 0.36 °C |
| Cn1c(NCCN(CCO)CCCc2ccc([N+](=O)[O-])cc2)cc(=O)n(C)c1=O | 0.08 °C |
| CC(C)[C@H](NC(=O)OCc1ccccc1)C(=O)NC(CC(=O)O)C(=O)CF (stereo partly specified) | -0.73 °C |
| CN(C)CCCNC(=O)c1ccc(-c2cc(O)c3ncccc3c2)cc1 | 0.45 °C |
| O=C(c1cc(Cc2n[nH]c(=O)c3ccccc23)ccc1F)N1CC(CNC2CC2)C1 | 0.08 °C |
| C[C@@H]1O[C@@H](CC(=O)O)CC2=C1C(=O)c1c(O)cccc1C2=O | 0.21 °C |
| Cc1ncsc1-c1ccc([C@H](C)NC(=O)[C@@H]2C[C@@H](O)CN2C(=O)[C@@H](NC(=O)CNC(=O)c2ccc(F)c(-c3ccc(N4C[C@@H](C)N(C)[C@@H](C)C4)c(NC(=O)c4c[nH]c(=O)cc4C(F)(F)F)c3)c2)C(C)(C)C)cc1 | -0.94 °C |
